Among the data in PubChem BioAssay (NCI) are growth inhibition values, retold here.

This is part of a sample that, as a whole, favours compounds with a hit. Of some 79,000 tested, about 15% had one in any assay. Unmarked numbers belong to inactive results. Calls of active or inactive are those of the source. Cut-off read from the data, not from the text of the source: active = growth inhibition above about 70%; inactive = the rest.

Assay [1] is described as follows: NCI Yeast Anticancer Drug Screen. Data for the rad50 strain (AID 155).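 Note: 0% = growth of vehicle-only cultures of the same strain.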 To be noted: S. cerevisiae rad50 strain growth inhibition, hits give high values. The method in brief: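 Cells are treated with compound, grown, and their growth is then scored against vehicle-only cultures of the same repair-deficient yeast strain.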
Assay [2] can be described thus: NCI Yeast Anticancer Drug Screen. Data for the mec2-1 strain (AID 157). The following applies: S. cerevisiae mec2-1 strain, hits give high values. The gist of the method: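 Using mec2-1 yeast: add compound, measure growth, express inhibition versus vehicle-treated cultures.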
The nature of assay [3]: NCI Yeast Anticancer Drug Screen. Data for the sgs1 mgt1 strain (AID 161).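 Note: 0% = growth of cultures given vehicle only.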 The following applies: S. cerevisiae sgs1 mgt1 strain, hits give high values. The method in brief:
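Yeast cells carrying a defined DNA-repair defect were exposed to test compounds. Growth inhibition was measured relative to vehicle-treated controls.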

Assay [4] in a line: NCI Yeast Anticancer Drug Screen. Data for the cln2 rad14 strain (AID 165).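 Note: 0% = growth equal to vehicle treated cultures.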 The following applies: S. cerevisiae cln2 rad14 strain, hits give high values. The gist of the method:
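Yeast strain cln2 rad14, bearing defects in cell cycle control and DNA repair, serves as the test system; values reflect growth inhibition compared with vehicle.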

Assay [5] can be described thus: NCI Yeast Anticancer Drug Screen. Data for the bub3 strain (AID 167). To be noted: S. cerevisiae bub3 mutant strain, hits give high values. The gist of the method: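 Part of a panel of yeast mutants defective in DNA damage repair or cell cycle regulation. Each strain is grown with compound, and inhibition is calculated relative to solvent-treated cultures.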
Assay [6] can be described thus: NCI Yeast Anticancer Drug Screen. Data for the mlh1 rad18 strain (AID 175). The following applies: S. cerevisiae mlh1 rad18 strain growth inhibition, hits give high values. The method in brief: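 Steps: expose repair-defective yeast to compound; measure growth; express inhibition against vehicle-treated controls.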
The mark [7] stands for this setting: at 5.0 µM (retest, dose inferred, filed as 0.5).
Setting [8] is: at 50.0 µM (retest, dose inferred, filed as 5.0).

With `OCCOSCCO`, the growth inhibition in assay [1] (setting [7]) was 5%; in assay [1] (setting [8]), -4%; in assay [1] (at 50.0 µM) it was -0.05%; in assay [2] (setting [7]) it was 2%; in assay [2] (setting [8]), -4%; in assay [2] (at 50.0 µM) it was -14.1%. In addition, the growth inhibition in assay [3] (setting [7]) is -8%; in assay [3] (setting [8]), -2%; in assay [3] (at 50.0 µM), 10.2%; in assay [4] (setting [7]) it was 6%; in assay [4] (setting [8]) it was 2%; in assay [4] (at 50.0 µM), 15.8%. The growth inhibition in assay [5] (setting [7]) is 2%; in assay [5] (setting [8]), 6%; in assay [5] (at 50.0 µM), -6.5%; in assay [6] (setting [7]), 4%; in assay [6] (setting [8]), -4%; in assay [6] (at 50.0 µM), -14.1%.
On to `COc1cccc(N=N/C(=N\NC(=O)c2cc(Br)ccc2O)c2ccc(N(CCC#N)CCC#N)cc2OC)c1`, for which the growth inhibition in assay [1] (setting [7]) was 17%; in assay [1] (setting [8]) it was 30%; in assay [1] (at 50.0 µM), 72% (active); in assay [2] (setting [7]), 22%; in assay [2] (setting [8]) it was 35%; in assay [2] (at 50.0 µM), 48.9%. The growth inhibition in assay [3] (setting [7]) is -8%; in assay [3] (setting [8]), 34%; in assay [3] (at 50.0 µM), 34.5%; in assay [4] (setting [7]) it was 0%; in assay [4] (setting [8]) it was 19%; in assay [4] (at 50.0 µM) it was 20.9%. In addition, the growth inhibition is -2% in assay [5] (setting [7]); 42% in assay [5] (setting [8]); 39.4% in assay [5] (at 50.0 µM); 26% in assay [6] (setting [7]); 43% in assay [6] (setting [8]); 76.2% (active) in assay [6] (at 50.0 µM).
`COc1cc(OC)c(/C=C/c2c3ccccc3cc[n+]2C)c(OC)c1`: the growth inhibition in assay [1] (setting [7]) was 66%; in assay [1] (setting [8]), 77% (active); in assay [1] (at 50.0 µM) it was 61.6%; in assay [2] (setting [7]), 33%; in assay [2] (setting [8]), 54%; in assay [2] (at 50.0 µM), 49.5%. Besides, the growth inhibition is 67% in assay [3] (setting [7]); 84% (active) in assay [3] (setting [8]); 69.5% in assay [3] (at 50.0 µM); 46% in assay [4] (setting [7]); 64% in assay [4] (setting [8]); 9.85% in assay [4] (at 50.0 µM). Further, the growth inhibition is 67% in assay [5] (setting [7]); 79% (active) in assay [5] (setting [8]); 59.3% in assay [5] (at 50.0 µM); 50% in assay [6] (setting [7]); 68% in assay [6] (setting [8]); 54.1% in assay [6] (at 50.0 µM).
With `COc1cc([C@@H]2c3cc4c(cc3[C@H](OC3OC5COC(c6ccccc6)OC5C(O)C3O)[C@H]3COC(=O)[C@H]23)OCO4)cc(OC)c1OC` (stereo not given in full), the growth inhibition in assay [1] (setting [7]) is -4%; in assay [1] (setting [8]), 91% (active); in assay [1] (at 50.0 µM), 81.3% (active); in assay [2] (setting [7]), -13%; in assay [2] (setting [8]), 77% (active); in assay [2] (at 50.0 µM) it was 81% (active). For the same molecule, the growth inhibition in assay [3] (setting [7]) is 18%; in assay [3] (setting [8]), 70% (active); in assay [3] (at 50.0 µM) it was 76.3% (active); in assay [4] (setting [7]), 12%; in assay [4] (setting [8]), 56%; in assay [4] (at 50.0 µM) it was 63%. Besides, the growth inhibition in assay [5] (setting [7]) is 5%; in assay [5] (setting [8]), 82% (active); in assay [5] (at 50.0 µM), 77.5% (active); in assay [6] (setting [7]) it was -4%; in assay [6] (setting [8]), 91% (active); in assay [6] (at 50.0 µM), 81% (active).
With `CC(C)(C)c1ccc(O)c(-c2ccccc2)c1`, the growth inhibition in assay [1] (setting [7]) is -3%; in assay [1] (setting [8]), 97% (active); in assay [1] (at 50.0 µM), 99.2% (active); in assay [2] (setting [7]), -6%; in assay [2] (setting [8]), 98% (active); in assay [2] (at 50.0 µM) it was 99.7% (active). In addition, the growth inhibition in assay [3] (setting [7]) is -2%; in assay [3] (setting [8]), 98% (active); in assay [3] (at 50.0 µM), 99.5% (active); in assay [4] (setting [7]), -8%; in assay [4] (setting [8]) it was 98% (active); in assay [4] (at 50.0 µM) it was 97.2% (active). For the same molecule, the growth inhibition in assay [5] (setting [7]) is 2%; in assay [5] (setting [8]) it was 97% (active); in assay [5] (at 50.0 µM) it was 99.2% (active); in assay [6] (setting [7]), -4%; in assay [6] (setting [8]), 98% (active); in assay [6] (at 50.0 µM) it was 66.5%.
For `COc1cc(/C=C/c2ccnc3ccccc23)cc(OC)c1OC`, the growth inhibition was 30% in assay [1] (setting [7]); 59% in assay [1] (setting [8]); 43.4% in assay [1] (at 50.0 µM); 34% in assay [2] (setting [7]); 68% in assay [2] (setting [8]); 79.3% (active) in assay [2] (at 50.0 µM). The growth inhibition is 14% in assay [3] (setting [7]); 93% (active) in assay [3] (setting [8]); 88.2% (active) in assay [3] (at 50.0 µM); 25% in assay [4] (setting [7]); 45% in assay [4] (setting [8]); 65.3% in assay [4] (at 50.0 µM). The growth inhibition is 43% in assay [5] (setting [7]); 92% (active) in assay [5] (setting [8]); 72.6% (active) in assay [5] (at 50.0 µM); 45% in assay [6] (setting [7]); 81% (active) in assay [6] (setting [8]); 22.2% in assay [6] (at 50.0 µM).
On to `CCOC(=O)C1=C(C(=O)c2ccccc2)C(c2cccc([N+](=O)[O-])c2)C(C(=O)c2ccccc2)=C(C(=O)OCC)N1`, for which the growth inhibition in assay [1] (setting [7]) is -3%; in assay [1] (setting [8]), 60%; in assay [1] (at 50.0 µM), 56.2%; in assay [2] (setting [7]) it was 5%; in assay [2] (setting [8]), 33%; in assay [2] (at 50.0 µM) it was 25.6%. Besides, the growth inhibition in assay [3] (setting [7]) is 21%; in assay [3] (setting [8]), 36%; in assay [3] (at 50.0 µM), 25.6%; in assay [4] (setting [7]) it was -9%; in assay [4] (setting [8]), 27%; in assay [4] (at 50.0 µM), 17%. Besides, the growth inhibition was -7% in assay [5] (setting [7]); 63% in assay [5] (setting [8]); 38.5% in assay [5] (at 50.0 µM); -28% in assay [6] (setting [7]); 42% in assay [6] (setting [8]); 67.7% in assay [6] (at 50.0 µM).
Regarding `Oc1c(Cl)cc(Cl)cc1C=NCC1CCC(CN=Cc2cc(Cl)cc(Cl)c2O)CC1` (stereo not given), the growth inhibition in assay [1] (setting [7]) is 60%; in assay [1] (setting [8]), 86% (active); in assay [1] (at 50.0 µM) it was 87.5% (active); in assay [2] (setting [7]), 41%; in assay [2] (setting [8]), 92% (active); in assay [2] (at 50.0 µM), 91% (active). For the same molecule, the growth inhibition is 67% in assay [3] (setting [7]); 96% (active) in assay [3] (setting [8]); 90.3% (active) in assay [3] (at 50.0 µM); 39% in assay [4] (setting [7]); 58% in assay [4] (setting [8]); 80.1% (active) in assay [4] (at 50.0 µM). Moreover, the growth inhibition in assay [5] (setting [7]) was 73% (active); in assay [5] (setting [8]), 94% (active); in assay [5] (at 50.0 µM) it was 88.4% (active); in assay [6] (setting [7]), 72% (active); in assay [6] (setting [8]) it was 97% (active); in assay [6] (at 50.0 µM) it was 85.8% (active).
For `NC(=S)Nc1ccc2c(c1)Cc1ccccc1-2`, the growth inhibition in assay [1] (setting [7]) was 2%; in assay [1] (setting [8]) it was 29%; in assay [1] (at 50.0 µM), 64.5%; in assay [2] (setting [7]) it was -4%; in assay [2] (setting [8]), 3%; in assay [2] (at 50.0 µM), -0.4%. Besides, the growth inhibition is 2% in assay [3] (setting [7]); 23% in assay [3] (setting [8]); 59.9% in assay [3] (at 50.0 µM); -5% in assay [4] (setting [7]); -10% in assay [4] (setting [8]); 23.4% in assay [4] (at 50.0 µM). Also, the growth inhibition in assay [5] (setting [7]) was 0%; in assay [5] (setting [8]), 58%; in assay [5] (at 50.0 µM), 47%; in assay [6] (setting [7]), 7%; in assay [6] (setting [8]), 38%; in assay [6] (at 50.0 µM) it was 60.4%.
For the molecule `COc1cccc2c1C(=O)c1c(O)c3c(c(O)c1C2=O)C[C@@](O)(C(=O)CO)C[C@@H]3OC1CC(OC(C)=O)C(OC(C)=O)C(C)O1` (stereo not given in full), the growth inhibition in assay [1] (setting [7]) was 71% (active); in assay [1] (setting [8]), 98% (active); in assay [1] (at 50.0 µM), 86.8% (active); in assay [2] (setting [7]), 36%; in assay [2] (setting [8]) it was 99% (active); in assay [2] (at 50.0 µM), 87.5% (active). For the same molecule, the growth inhibition in assay [3] (setting [7]) is 37%; in assay [3] (setting [8]), 99% (active); in assay [3] (at 50.0 µM), 90% (active); in assay [4] (setting [7]), 41%; in assay [4] (setting [8]), 99% (active); in assay [4] (at 50.0 µM) it was 88.7% (active). For the same molecule, the growth inhibition is 42% in assay [5] (setting [7]); 99% (active) in assay [5] (setting [8]); 88.9% (active) in assay [5] (at 50.0 µM); 48% in assay [6] (setting [7]); 97% (active) in assay [6] (setting [8]); 91.6% (active) in assay [6] (at 50.0 µM).
